TDP1 cell CPT = growth inhibition of DT40 Tdp1-/-;hTDP1 cells with camptothecin (screen for TDP1 inhibitors). chicken DT40 Tdp1-/-;hTDP1 cells + 20 nM CPT, ATP luminescence, 48 h. Potency, µM (highest dose often 46.2 µM), actives largely listed as inhibitors. 420,000 tested, 12% active; also: nearly all actives have a fitted effect of over 55% in size
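Chicken DT40 Tdp1-/- cells complemented with human TDP1, 400 cells/well, exposed to compounds plus 20 nM camptothecin for at least 48 h at 37 C; viability read as ATP content by CellTiter-Glo luminescence.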
DT40 TDP1 no CPT = qHTS for Inhibitors of human tyrosyl-DNA phosphodiesterase 1 (TDP1): qHTS in cells in absence of CPT. 420,000 tested, 15% active. DT40 Tdp1-/- hTDP1 cells, no CPT, ATP luminescence, 48 h. Potency, µM (doses to about 46.2 µM), actives largely listed as inhibitors. AID 686978, 2013; also: nearly all actives have a fitted effect of over 55% in size
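No-CPT arm: Tdp1-/-;hTDP1 DT40 cells (400/well) plus compounds, incubated ≥48 hr at 37 °C. Readout CellTiter-Glo luminescence.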
IL-1B inflam inh = blocks inflammasome-driven IL-1 beta release; THP-1 LPS/ATP IL-1B secretion, AlphaLISA, 16 h; stronger effect = lower value; activity change, % at 57.5 µM; 360,000 tested, 4.7% active; in the data active = activity change below about -50%; inconclusive = mostly about -30% to -49%
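THP-1 cells pretreated 1 hr with compounds (up to 57.5 uM final), then stimulated with LPS (250 ng/mL final) plus ATP (1.25 mM final); secreted IL-1B measured by AlphaLISA after 16 hr, decreased signal indicating inhibition.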
ClpP mod = qHTS Assay for Activators of ClpP | ATP-dependent Clp protease proteolytic subunit (Bacillus subtilis (strain 168)), P80244 | purified B. subtilis ClpP, FRET peptide cleavage, 20 min | Potency, µM (highest dose often 57.5 µM) | 340,000 tested, 1.9% active | AID 651965, 2013; active = well fitted falling curve with a large enough effect; inconclusive = small, poorly fitted or top-dose-only effect; inactive = no such curve, though single readings can be large or run the other way; also: the source files actives as falling curves though it sought activators and does not explain the sign; nearly all actives have a fitted effect of over 65% in size
Target sequence (P80244 whole entry, looked up): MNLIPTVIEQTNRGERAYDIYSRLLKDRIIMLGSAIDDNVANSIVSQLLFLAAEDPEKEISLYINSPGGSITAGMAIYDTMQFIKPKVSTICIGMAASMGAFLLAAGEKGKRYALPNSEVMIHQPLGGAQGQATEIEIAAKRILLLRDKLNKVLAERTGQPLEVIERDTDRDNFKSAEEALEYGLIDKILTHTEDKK
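Purified B. subtilis ClpP, 10 microg/mL final in Tris/HCl pH8 with KCl, BSA, glycerol and Tween-20, cleaved an Abz/nitrotyrosine-quenched decapeptide. Fluorescence (ex 320, em 430) was read at 0 and 20 min at room temperature. Delta was normalized to 5.8 microM ADEP and DMSO/no-enzyme controls.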
DRD3 agonist = activates the human D3 dopamine receptor. 410,000 tested, 0.58% active. P35462. AID 652048. max activation, %. D3R DiscoveRx beta-arrestin cells, luminescence, 90 min; in the data active = max activation above about 30%
Target sequence (P35462 whole entry, looked up): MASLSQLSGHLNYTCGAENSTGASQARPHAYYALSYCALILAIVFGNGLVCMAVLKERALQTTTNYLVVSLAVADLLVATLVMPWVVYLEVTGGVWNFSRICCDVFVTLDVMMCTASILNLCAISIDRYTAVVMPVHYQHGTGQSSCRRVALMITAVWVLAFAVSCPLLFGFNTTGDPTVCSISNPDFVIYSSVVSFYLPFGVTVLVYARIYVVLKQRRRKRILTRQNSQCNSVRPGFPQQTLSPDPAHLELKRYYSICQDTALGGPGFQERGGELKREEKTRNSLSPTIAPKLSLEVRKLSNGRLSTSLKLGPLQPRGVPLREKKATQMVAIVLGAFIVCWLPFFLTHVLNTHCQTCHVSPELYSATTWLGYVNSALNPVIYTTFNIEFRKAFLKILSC
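Agonist mode: compounds and dopamine controls were applied to plated cells for 90 min at 37 degrees C after an overnight attachment at 1500 cells/well. Luminescent read-out followed 30 - 60 minutes at room temperature with DiscoveRx detection reagent.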
D3 antag = D3 dopamine receptor (human) antagonism | P35462 | D3R cells, DiscoveRx beta-arrestin luminescence, antagonist mode; stronger effect = lower value | max response, negative = inhibition, % | 360,000 tested, 2.5% active | AID 652054; in the data active = max response below about -50%; inconclusive = no clear call, values can overlap the other calls
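Cells expressing the human receptor were seeded at 1500 cells/well, incubated overnight at 37 degrees C in 5% CO2, then exposed to library compounds with dopamine controls for 90 minutes at 37 degrees C before luminescent detection.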
A number is an active result; 0 = inactive; ? = inconclusive; - = no result given; [ ] = remark or other dose. The list is not random: actives were taken first. Their share in the collection is about 21%. Unless noted, calls follow the shape of the dose curve; as a rule, active = well fitted inhibition curve with a large enough effect; inconclusive = small, poorly fitted or top-dose-only effect; inactive = flat fitted curve, though single readings scatter.

SMILES | TDP1 cell CPT | DT40 TDP1 no CPT | IL-1B inflam inh | ClpP mod | DRD3 agonist | D3 antag
N=c1sccn1CC(=O)NCCc1ccc(Cl)cc1Cl | 0 | 0 | 0 | 0 | 0 | -50.0
COCC(=O)Nc1cc(C(=O)N2CCc3ccccc3C2)c2c(c1)nc(-c1ccncc1)n2C | 0[9.04 µM] | 0 | - | - | - | -
O=C(O)c1ccccc1C(=O)NC1CCCc2ccccc21 (stereo not given) | 0 | 0 | 0 | - | 0 | 0
Oc1ccc(-c2onc(C(F)(F)F)c2-c2cscn2)c(O)c1 | ? | 20.6µM | 0 | 0 | 0 | 0
COc1ccc(S(=O)(=O)N2CCOC2CNC(=O)C(=O)NCCc2ccc(OC)c(OC)c2)cc1C (stereo not given) | ? | 16µM | 0 | 0 | 0 | 0
Oc1c(Cl)c(Cl)c2ncccc2c1Cl | 0 | ? | 0 | - | 0 | 0
COc1ccc(-c2noc(CSc3nnc(CCc4ccccc4)n3-c3ccccc3)n2)cc1OC | 14.6µM | 16.4µM | 0 | 0 | 0 | 0
Cc1cc(C2=NNC(=NC3CC3)SC2)c(C)n1Cc1ccco1 | 16µM | 8.2µM | 0 | 0 | 0 | 0
COC(=O)c1ccc(CS(=O)(=O)c2ccc(C)cc2)o1 | ? | 0 | 0 | 0 | 0 | 0
Cc1ccnc(NC(c2ccsc2)c2ccc3ccc(C)nc3c2O)c1 (stereo not given) | 0 | ? | -84 | - | 0 | -98
Nc1[nH]c(=O)nc(Nc2ccccc2)c1N=O | ? | 0 | 0 | - | 0 | 0
N#Cc1cn(CCCOc2ccccc2)c2ccccc12 | 9.2µM | 23µM | 0 | 0 | 0 | 0
O=C(NCc1ccco1)C(=O)NCC1OCCN1C(=O)c1ccc(Cl)cc1 (stereo not given) | 0 | 0 | 0 | - | 0 | 0
O=C(Nn1c(C2CCC2)nc2ccccc2c1=O)C1CCC1 | 0 | 0 | 0 | 0 | 0 | 0
COc1ccccc1NC(=O)C(=O)NCC(c1ccco1)N1CCc2ccccc2C1 (stereo not given) | 0 | ? | 0 | 0 | 0 | 0
COc1cccc(O)c1CN1CCC(Oc2ccc(C(=O)NCc3ccccn3)cc2)CC1 | 0 | 0 | 0 | 0 | 0 | 0
COc1ccc(Br)cc1CNC(=O)c1ccc(-n2c(C)cc3c2CCC(C)C3)cc1 (stereo not given) | 23µM | 18µM | - | 0 | 0 | -
COc1cc(OC)c(NC(=O)COCc2cc(-c3cccs3)on2)cc1Cl | 0 | ? | - | 0 | 0 | -
Cc1ccc(NC(=O)C2CCN(C(=O)c3cnn(-c4ccccc4)c3-n3cccc3)CC2)cc1 | ? | 13µM | - | 0 | 0 | -
CCOc1cccc(-c2cc(C(=O)N3N=C(C)CC3(O)C(F)F)c3ccccc3n2)c1 (stereo not given) | 0 | ? | -64 | - | 0 | 0
COc1ccc(Nc2c3c(nc4ccc(NC(=O)c5cc(Cl)ccc5OC)cc24)CCCC3)cc1OC | 1.6µM | 0.82µM | - | 0 | 0 | -
Cc1cccc2cc(CN(CC3CCCO3)C(=O)c3ccccc3F)c(N(C)C)nc12 (stereo not given) | 0[9.04 µM] | 0 | - | - | - | -
CC(C)c1ccc(NC(=S)NN2C(C)CCCC2C)cc1 (stereo not given) | 0 | 0 | 0 | - | 0 | 0
Cc1ccc(S(=O)(=O)N2CCC(C(=O)NCCc3ccc(S(N)(=O)=O)cc3)CC2)cc1 | 0 | 0 | 0 | 0 | 37 | 0
O=C(CN1CCN(S(=O)(=O)c2ccc(F)c(F)c2)CC1)Nc1ccccc1C(=O)NC1CC1 | 0 | ? | 0 | 0 | 0 | 0
SMILES | TDP1 cell CPT | DT40 TDP1 no CPT | IL-1B inflam inh | ClpP mod | DRD3 agonist | D3 antag
Cc1ccc(C2=NOC(=O)/C2=C\C=C\c2ccccc2)cc1 | 4.6µM | 4.6µM | -96 | 32µM | 0 | 0
Cn1nnnc1SCCCNCc1ccccc1OCc1ccc(Cl)cc1 | 18.4µM | 23.1µM | - | 0 | 0 | -
COc1ccc(NC(=O)C2(C)Cc3c(-c4ccc(NC(C)=O)cc4)ccnc3O2)cn1 (stereo not given) | 21µM | ? | ? | 0 | 0 | 0
COc1cccc(NC(=O)C2CCCN(S(=O)(=O)c3ccc4[nH]c(=O)ccc4c3)C2)c1 (stereo not given) | ? | ? | - | 0 | 0 | -
COc1ccc(C)cc1S(=O)(=O)N(CC(=O)Nc1cc([N+](=O)[O-])ccc1C)c1ccc(C)c(C)c1 | 8.2µM | 10µM | 0 | 0 | 0 | 0
O=c1[nH]c2cc([N+](=O)[O-])ccc2c2ccccc12 | 0 | 0 | 0 | 0 | 0 | 0
CCCCC(=O)OCc1nc2ccccc2s1 | ? | 0 | 0 | 15.8µM | 0 | 0
CCn1c(C)cc(C=C2C(=O)c3ccccc3C2=O)c1C | ? | ? | 0 | - | 0 | 0
O=C(COc1ccccc1)NCC(=O)Nc1ccncc1 | 0 | 0 | 0 | 0 | 0 | 0
C[C@]12c3[nH]c4ccc(Cl)cc4c3CCN1C(=O)[C@@H](CC(=O)NCC13CC4CC(CC(C4)C1)C3)C[C@@H]2C(=O)N1CCOCC1 | 10.3µM | 13µM | ? | 0 | 0 | -50.1
O=C(COc1ccccc1Cl)NCc1ccccc1 | 0 | 0 | 0 | 0 | 0 | 0
CCc1c(C)nc2ncnn2c1NCCc1ccc(OC)cc1 | 2.8µM | 3.5µM | 0 | 0 | 0 | 0
COc1ccc(C(C)NC(=O)CC23CC4CC(CC(C4)C2)C3)cc1 (stereo not given) | ? | 16µM | 0 | 0 | 0 | 0
CCOC(=O)Cn1c(C)[n+](CC(=O)c2ccccc2)c2ccccc21 | 0 | 0 | 0 | - | 0 | 0
CSc1ccc(CCNC(=O)CN2C(=O)COc3ccc(S(=O)(=O)N4CCCCCC4)cc32)cc1 | - | - | - | 0 | 0 | -
CC(C)C(=O)Nc1ccc(C(=O)N/N=C/c2cc(Br)cc(Br)c2O)cc1 | 7.3µM | 13µM | 0 | - | 0 | 0
CCCc1cc(C(=O)NNC(=S)NCC)c2ccccc2n1 | ? | ? | 0 | 0 | 0 | -56.2
Cc1ccc(C(=O)O)cc1N=Cc1cc(Br)cc(Br)c1O | 0 | ? | 0 | ? | 0 | -120
CC(C)OCCCNC(=O)Cn1ncc2c(=O)oc3ccccc3c21 | 0 | 0 | 0 | 0 | 0 | 0
COc1ccc(CN2CCN(c3ncnc4sc5c(c34)CC(C)CC5)CC2)cc1F (stereo not given) | 15µM | 6.5µM | - | 0 | 0 | -
CCC1CCCN1Cn1cnc2c([nH]c3ccc(C)cc32)c1=O (stereo not given) | 0 | 0 | 0 | 28µM | 0 | 0
Cc1ccnc(NC(=O)/C=C/c2cccs2)c1 | ? | 12µM | -98 | 0 | 0 | 0
CCc1nc2nc(C)cc(Nc3cccc(C)c3C)n2n1 | ? | 0 | - | 0 | 0 | -
COc1ccc(NC(=O)n2ncc3c(C)cccc32)cc1 | 0 | 0 | 0 | 0 | 0 | ?

High-throughput results deposited in PubChem by National Center for Advancing Translational Sciences (NCATS).
